# Results: PubChem BioAssay (Tox21)
# “And” between values parts separate entries of the source, which are not always exact repeats. Equal values may be shown once. Inconclusive results are not listed. Entries that show only a call come without a potency. A number with no mark means an inactive call. The source made the active and inactive calls. The call rests on the fitted dose curve; in most records, active means well fitted curve in the direction sought with a large enough effect in the repeat runs; inconclusive means weak or mixed curves; inactive means no such curve, though single readings can be large; an effect the other way counts as inactive or inconclusive.
# Assay: qHTS RealTime-Glo MT Cell Viability Assay in HepG2 cells - 8 hour (AID 1224873); further: nearly all actives have a fitted effect of over 55% in size
# Conditions: RealTime-Glo luminescence; series mostly up to 76.8 µM
# Summary of the method: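 HepG2 cells mixed with RealTime-Glo MT reagents (NanoLuc plus cell-permeant prosubstrate) were seeded at 600 cells/well, incubated 5 h at 37 C/5% CO2, then pinned with compounds in DMSO; nonlytic luminescence tracked viability during 40 h treatment.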
# Potency means the concentration at half of the fitted maximal effect.
row,SMILES,Potency
1,Cn1cnc([N+](=O)[O-])c1Sc1ncnc2nc[nH]c12,inactive
2,Oc1ccc(O)cc1,inactive
3,CC(CCC(=O)O)(c1ccc(O)cc1)c1ccc(O)cc1,inactive
4,COc1ccc(OC)c(C(O)CNC(=O)CN)c1 (configuration not stated),inactive
5,C#C[C@]1(O)CC[C@H]2[C@@H]3CCc4cc(OC)ccc4[C@H]3CC[C@@]21C,inactive
6,Nc1ccccc1N,inactive
7,c1ccc2c(c1)Oc1ccccc1S2,inactive
8,Cc1c(OCC(F)(F)F)ccnc1CS(=O)c1nc2ccccc2[nH]1 (configuration not stated),inactive
9,CC(=O)C1(C)CC2=C(CCCC2(C)C)CC1C (configuration not stated),inactive
10,CCCCC(CC)COP(=O)(OCC(CC)CCCC)OCC(CC)CCCC (configuration not stated),inactive
11,O=C(Nc1ccc([N+](=O)[O-])cc1Cl)c1cc(Cl)ccc1O,inactive
12,CCCC(=O)O,inactive
13,CCCCc1oc2ccccc2c1C(=O)c1cc(I)c(OCCN(CC)CC)c(I)c1,39.2 µM (active)
14,CN(C)CCC=C1c2ccccc2CCc2ccccc21,inactive
15,CC(=O)Oc1ccccc1C(=O)Nc1ncc([N+](=O)[O-])s1,inactive
16,O=C(c1ccccc1)c1ccccc1O,inactive
17,O=C(/C=C/C=C/c1ccc2c(c1)OCO2)N1CCCCC1,inactive
18,O=CCc1ccccc1,inactive

row,SMILES,Potency
1,CN(C)CCN(Cc1cccs1)c1ccccn1,inactive
2,CCCCOCCOCCOCCO,inactive
3,c1cc(N(CC2CO2)CC2CO2)ccc1OCC1CO1 (configuration not stated),inactive
4,CC1=CC2C3CC(C=C3C)C2C1 (configuration not stated),inactive
5,OC1CCCCCCCCCCC1,inactive
6,O=C(c1ccc(OCCN2CCCCC2)cc1)c1c(-c2ccc(O)cc2)sc2cc(O)ccc12,inactive
7,CCC(C)OC(=O)c1ccc(O)cc1 (configuration not stated),inactive
8,OC[C@H]1O[C@@H]2O[C@H]3[C@H](O)[C@@H](O)[C@@H](O[C@H]4[C@H](O)[C@@H](O)[C@@H](O[C@H]5[C@H](O)[C@@H](O)[C@@H](O[C@H]6[C@H](O)[C@@H](O)[C@@H](O[C@H]7[C@H](O)[C@@H](O)[C@@H](O[C@H]8[C@H](O)[C@@H](O)[C@@H](O[C@H]1[C@H](O)[C@H]2O)O[C@@H]8CO)O[C@@H]7CO)O[C@@H]6CO)O[C@@H]5CO)O[C@@H]4CO)O[C@@H]3CO,inactive
9,COc1c(Cl)c(Cl)c(Cl)c(Cl)c1Cl,inactive
10,S=C(NC1CCCCC1)NC1CCCCC1,inactive
11,O=C1c2cccc(O)c2C(=O)c2c(O)cccc21,inactive
12,CC(=O)O[C@]1(C(C)=O)CC[C@H]2[C@@H]3C=C(Cl)C4=CC(=O)[C@@H]5C[C@@H]5[C@]4(C)[C@H]3CC[C@@]21C,inactive
13,CCC(C)c1ccccc1O (configuration not stated),inactive
14,CCOCCOCCO,inactive
15,COc1ccccc1/C=C/C=O,inactive
16,O=C(Nc1ccc(Cl)cc1)Nc1ccc(Cl)c(Cl)c1,inactive
17,C[C@]12CC[C@H]3[C@@H](CCC4=CC(=O)CC[C@@]43C)[C@@H]1CC[C@@H]2C(=O)CO,inactive
18,CC(C)Oc1ccc2c(=O)c(-c3ccccc3)coc2c1,inactive

# Assay: qHTS RealTime-Glo MT Cell Viability Assay in HEK293 cells - 40 hour (AID 1224874); further: nearly all actives have a fitted effect of over 50% in size
# Conditions: RealTime-Glo luminescence; max response: active compounds read low
# Summary of the method: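 HEK293 cells mixed with RealTime-Glo reagents (NanoLuc plus cell-permeant prosubstrate) at 600 cells/well, preincubated 5 h at 37 C/5% CO2, then given 23 nL compound in DMSO. Nonlytic luminescence from viable cells was read at 0, 8, 16, 24, 32 and 40 h.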
SMILES,Potency,max response
Cn1cnc([N+](=O)[O-])c1Sc1ncnc2nc[nH]c12,20.5 µM (active) and 21.3 µM (active),
CC(CCC(=O)O)(c1ccc(O)cc1)c1ccc(O)cc1,,-1.02% and 0.133%
COc1ccc(OC)c(C(O)CNC(=O)CN)c1 (configuration not stated),,2.49% and 0.0352%
C#C[C@]1(O)CC[C@H]2[C@@H]3CCc4cc(OC)ccc4[C@H]3CC[C@@]21C,24.5 µM (active) and 19 µM (active),
Nc1ccccc1N,,-5.16%
c1ccc2c(c1)Oc1ccccc1S2,,-19.5% and -6.23%
Cc1c(OCC(F)(F)F)ccnc1CS(=O)c1nc2ccccc2[nH]1 (configuration not stated),21.9 µM (active) and 10.7 µM (active),
CC(=O)C1(C)CC2=C(CCCC2(C)C)CC1C (configuration not stated),,-4.9% and 2.42%
c1ccc2sc(SSN3CCOCC3)nc2c1,19.5 µM (active) and 43.6 µM (active),
CCCCC(CC)COP(=O)(OCC(CC)CCCC)OCC(CC)CCCC (configuration not stated),,-14.5%
O=C(Nc1ccc([N+](=O)[O-])cc1Cl)c1cc(Cl)ccc1O,2.19 µM (active) and 827 nM (active),
CCCC(=O)O,,23.6% and 12.6%
CCCCc1oc2ccccc2c1C(=O)c1cc(I)c(OCCN(CC)CC)c(I)c1,34.9 µM (active) and 23.9 µM (active),
O=C(c1ccccc1)c1ccccc1O,,-15.9% and -14.9%
Cc1ccc2c(n1)Oc1ccc(C(C)C(=O)OCC(=O)N(C)C)cc1C2 (configuration not stated),,-20.9% and -25.9%
O=C(/C=C/C=C/c1ccc2c(c1)OCO2)N1CCCCC1,55.1 µM (active),

SMILES,Potency,max response
O=CCc1ccccc1,,1.86% and -0.86%
CN(C)CCN(Cc1cccs1)c1ccccn1,,-22.8% and -7.6%
CCCCOCCOCCOCCO,,3.72% and 4.47%
c1cc(N(CC2CO2)CC2CO2)ccc1OCC1CO1 (configuration not stated),19.5 µM (active) and 15.5 µM (active),
CC1=CC2C3CC(C=C3C)C2C1 (configuration not stated),,6.31% and 1.24%
OC1CCCCCCCCCCC1,,-5.96% and 2.11%
O=C(c1ccc(OCCN2CCCCC2)cc1)c1c(-c2ccc(O)cc2)sc2cc(O)ccc12,17.4 µM (active) and 21.9 µM (active) and 23.9 µM (active),
OC[C@H]1O[C@@H]2O[C@H]3[C@H](O)[C@@H](O)[C@@H](O[C@H]4[C@H](O)[C@@H](O)[C@@H](O[C@H]5[C@H](O)[C@@H](O)[C@@H](O[C@H]6[C@H](O)[C@@H](O)[C@@H](O[C@H]7[C@H](O)[C@@H](O)[C@@H](O[C@H]8[C@H](O)[C@@H](O)[C@@H](O[C@H]1[C@H](O)[C@H]2O)O[C@@H]8CO)O[C@@H]7CO)O[C@@H]6CO)O[C@@H]5CO)O[C@@H]4CO)O[C@@H]3CO,,3.33%
COc1c(Cl)c(Cl)c(Cl)c(Cl)c1Cl,,-6.1% and 5.51%
S=C(NC1CCCCC1)NC1CCCCC1,17 µM (active) and 21.9 µM (active),
CC(=O)O[C@]1(C(C)=O)CC[C@H]2[C@@H]3C=C(Cl)C4=CC(=O)[C@@H]5C[C@@H]5[C@]4(C)[C@H]3CC[C@@]21C,21.9 µM (active),
CCC(C)c1ccccc1O (configuration not stated),,-13% and 2.84%
CCOCCOCCO,,10.2% and 7.38%
O=C(Nc1ccc(Cl)cc1)Nc1ccc(Cl)c(Cl)c1,4.34 µM (active) and 3.89 µM (active) and 3.01 µM (active),
C[C@]12CC[C@H]3[C@@H](CCC4=CC(=O)CC[C@@]43C)[C@@H]1CC[C@@H]2C(=O)CO,38.9 µM (active),
